From PMC5540273 (PLoS ONE, 2017) come the findings set out here.

Common to all, as to conditions: concentration: 1 μM, replicates: in singlicate; n = 1
Experiment [1] concerns T1, PKAC-beta.
T1 construct: gene PRKACB

Experiment [2] deals with PKMYT1.
The subject of experiment [3] is PKN1.
In experiment [4] the test system is PKN2.
The test system of experiment [5] is PLK1.
Experiment [6] concerns PLK2.
Experiment [7] concerns PLK3.
Experiment [8] has as its system PLK4.
The test system of experiment [9] is PRKCD.
Experiment [10] relates to PRKCE.
The subject of experiment [11] is PRKCH.
For experiment [12], the system named is PRKCI.
Experiment [13] deals with PRKCQ.
The test system of experiment [14] is PRKD1.
The subject of experiment [15] is PRKD2.
The subject of experiment [16] is PRKD3.
Experiment [17] concerns PRKG1.
The subject of experiment [18] is PRKG2.
Experiment [19] concerns T2, PRKR.
T2 construct: gene EIF2AK2

Experiment [20] has as its system PRKX.
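Further: KINOMEscan kinase panel screen.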

`Fc1ccc(-c2nn3cccc(F)c3c2-c2ccncc2)cc1` [GW475620]: the “%Inh” value in experiment [1] was determined as 47%; in experiment [2] it was 11%; in [3] it was 9%; in experiment [4], 11%; in experiment [5], 9%; in experiment [6], 69%. In addition, the “%Inh” value in experiment [7] was found to be 0%; in [8], 3%; in [9], 19%; in experiment [10], 6%; in experiment [11], 42%; in experiment [12] it was 39%. The “%Inh” value in experiment [13] came to 14%; in [14] it was 16%; in experiment [15] it was 60%; in experiment [16], 34%; in [17], 34%; in experiment [18], 0%. Also, the “%Inh” value in [19] is on record as 0%; in experiment [20], 4%.

On to `c1ccc(-c2ccnc3[nH]ccc23)cc1` [SB-693578], for which the “%Inh” value is given as 8% in experiment [1]; 6% in experiment [2]; 0% in experiment [3]; 0% in experiment [4]; 0% in experiment [5]; 0% in experiment [6]. Further, the “%Inh” value came to 0% in experiment [7]; 5% in [8]; 0% in experiment [9]; 7% in experiment [10]; 0% in [11]; 13% in [12]. The “%Inh” value in experiment [13] is recorded as 0%; in [14], 0%; in experiment [15], 0%; in experiment [16] it was 0%; in experiment [17], 0%; in [18], 2%. The “%Inh” value in experiment [19] and in [20] was 0% in each case.

For `Nc1nccc(-c2c(-c3ccc(F)cc3)ncn2C2CCN(Cc3ccccc3)CC2)n1` [SB-219980], the “%Inh” value stood at 0% in experiment [1]; 26% in experiment [2]; 0% in experiment [3]; 0% in experiment [4]; 12% in experiment [5]; 28% in [6]. The “%Inh” value in [7] came out at 10%; in experiment [8], 8%; in [9] it was 0%; in experiment [10] it was 1%; in experiment [11], 0%; in [12] it was 0%. The “%Inh” value in experiment [13] turned out to be 0%; in [14] it was 0%; in [15], 3%; in experiment [16], 0%; in [17] it was 0%; in [18], 0%. Also, the “%Inh” value in experiment [19] and in experiment [20] was 0% in each case.

Regarding `Cc1ccc(NC(=O)Nc2ccccc2F)cc1-c1ccc(C(=O)Nc2ccncc2)cc1` [GSK1398477], the “%Inh” value is on record as 32% in [1]; 18% in experiment [2]; 26% in [3]; 12% in experiment [4]; 5% in experiment [5]; 0% in [6]. In addition, the “%Inh” value came to 0% in [7]; 0% in [8]; 19% in experiment [9]; 4% in experiment [10]; 39% in [11]; 0% in experiment [12]. Also, the “%Inh” value in experiment [13] was 19%; in [14], 0%; in experiment [15] it was 4%; in experiment [16] it was 23%; in experiment [17], 8%; in experiment [18], 0%. In addition, the “%Inh” value worked out at 0% in experiment [19] and 49% in experiment [20].

As to `O=C(Nc1n[nH]c2nc(-c3cccs3)c(Br)cc12)C1CC1` [SB-735297], the “%Inh” value in experiment [1] was 2%; in [2], 0%; in experiment [3], 0%; in experiment [4], 0%; in experiment [5] it was 9%; in [6], 19%. Moreover, the “%Inh” value is 7% in experiment [7]; 8% in experiment [8]; 7% in experiment [9]; 19% in experiment [10]; 4% in [11]; 0% in experiment [12]. Moreover, the “%Inh” value in experiment [13] worked out at 7%; in experiment [14], 0%; in experiment [15] it was 0%; in experiment [16], 0%; in [17] it was 2%; in experiment [18] it was 3%. For the same compound, the “%Inh” value in experiment [19] and in experiment [20] was 0% throughout.

For `Cn1cncc1C(=O)NC1CCN(c2ccnc(Nc3ccc(F)cc3)n2)C1` (centres unmarked) [GSK1379717], the “%Inh” value in [1] stood at 0%; in experiment [2] it was 0%; in experiment [3], 52%; in [4], 0%; in experiment [5], 12%; in [6], 0%. The “%Inh” value in experiment [7] was determined as 11%; in experiment [8], 0%; in experiment [9], 0%; in experiment [10], 0%; in experiment [11], 0%; in [12], 7%. In addition, the “%Inh” value turned out to be 0% in [13]; 0% in experiment [14]; 0% in [15]; 4% in experiment [16]; 0% in [17]; 99.3% in experiment [18]. The “%Inh” value in [19] and in experiment [20] was 0% each time.

For the compound `O=c1cc(N2CCOCC2)nc2n(Cc3cccc(Cl)c3Cl)c3ccccc3n12` [GSK2299009], the “%Inh” value in [1] was found to be 11%; in experiment [2], 32%; in experiment [3], 21%; in experiment [4], 0%; in experiment [5], 0%; in experiment [6], 0%. The “%Inh” value in experiment [7] was 0%; in experiment [8], 7%; in experiment [9], 32%; in [10], 3%; in experiment [11] it was 24%; in experiment [12], 8%. Besides, the “%Inh” value in experiment [13] came out at 0%; in [14], 7%; in experiment [15], 0%; in experiment [16], 3%; in experiment [17], 9%; in [18], 1%. Besides, the figures for the “%Inh” value in [19] and in [20] were 0% and 22%, respectively.

As to `COc1ccc(Nc2nccc(N3CCC(NC(=O)C(C)c4ccc(Cl)cc4)C3)n2)cc1` (centres unmarked) [GSK1379735], the “%Inh” value in experiment [1] is recorded as 4%; in experiment [2], 0%; in [3], 29%; in experiment [4], 0%; in experiment [5] it was 0%; in experiment [6] it was 0%. Further, the “%Inh” value in experiment [7] is reported as 0%; in experiment [8] it was 0%; in [9], 0%; in experiment [10], 5%; in experiment [11] it was 24%; in [12], 0%. Besides, the “%Inh” value is 23% in experiment [13]; 0% in experiment [14]; 0% in [15]; 21% in [16]; 0% in experiment [17]; 80% in experiment [18]. The “%Inh” value in [19] is recorded as 0%; in [20] it was 22%.

With `COc1ccc(CSc2nnc(-c3ccc4c(c3)CCO4)o2)cc1`, the “%Inh” value in experiment [1] is on record as 0%; in experiment [2], 19%; in experiment [3] it was 0%; in [4], 0%; in experiment [5], 0%; in [6] it was 0%. The “%Inh” value amounted to 0% in experiment [7]; 0% in experiment [8]; 14% in experiment [9]; 0% in experiment [10]; 0% in experiment [11]; 0% in experiment [12]. Also, the “%Inh” value in [13] was found to be 0%; in experiment [14], 0%; in experiment [15], 31%; in experiment [16], 0%; in [17] it was 0%; in experiment [18], 0%. For the same compound, the “%Inh” value in experiment [19] and in [20] was 0% in each case.

As to `CCn1c(-c2ccccc2)nc2cnccc21` [SB-733416], the “%Inh” value amounted to 3% in [1]; 30% in [2]; 0% in [3]; 0% in experiment [4]; 0% in experiment [5]; 0% in experiment [6]. The “%Inh” value in [7] was 0%; in [8] it was 0%; in experiment [9] it was 8%; in experiment [10], 22%; in [11] it was 3%; in experiment [12], 8%. Further, the “%Inh” value in experiment [13] was determined as 44%; in [14], 0%; in experiment [15] it was 1%; in experiment [16] it was 0%; in experiment [17] it was 0%; in [18], 0%. The “%Inh” value in experiment [19] is recorded as 0%; in experiment [20], 5%.
